A selection: hits, their analogues and other compounds. The true share with any hit is near 3.2%.
EphB4 antag: blocks human EphB4 binding to ephrin-B2 | P54760 | EphB4 LBD / TNYL-RAW-Alexa532 peptide, fluorescence polarization | inhibition, % at 7 µM | 97,000 compounds, 0.15% hits;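 active = inhibition above the screen-wide mean inhibition plus 3 SD, cut at about 15% in these data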;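 also: 0% = DMSO wells and 100% = excess unlabeled TNYL-RAW peptide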
ERa SRC1 inh: blocks coactivator binding to human estrogen receptor alpha. P03372. TR-FRET ER-alpha LBD / SRC-1 peptide, estradiol-bound. inhibition, % at 25.6 µM. 86,000 compounds, 1.7% hits; in the data active = inhibition above about 50%;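 also: 0% = receptor plus peptide control and 100% = peptide only without receptor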
Target sequence (P03372 whole entry, looked up, the tested form may be a part): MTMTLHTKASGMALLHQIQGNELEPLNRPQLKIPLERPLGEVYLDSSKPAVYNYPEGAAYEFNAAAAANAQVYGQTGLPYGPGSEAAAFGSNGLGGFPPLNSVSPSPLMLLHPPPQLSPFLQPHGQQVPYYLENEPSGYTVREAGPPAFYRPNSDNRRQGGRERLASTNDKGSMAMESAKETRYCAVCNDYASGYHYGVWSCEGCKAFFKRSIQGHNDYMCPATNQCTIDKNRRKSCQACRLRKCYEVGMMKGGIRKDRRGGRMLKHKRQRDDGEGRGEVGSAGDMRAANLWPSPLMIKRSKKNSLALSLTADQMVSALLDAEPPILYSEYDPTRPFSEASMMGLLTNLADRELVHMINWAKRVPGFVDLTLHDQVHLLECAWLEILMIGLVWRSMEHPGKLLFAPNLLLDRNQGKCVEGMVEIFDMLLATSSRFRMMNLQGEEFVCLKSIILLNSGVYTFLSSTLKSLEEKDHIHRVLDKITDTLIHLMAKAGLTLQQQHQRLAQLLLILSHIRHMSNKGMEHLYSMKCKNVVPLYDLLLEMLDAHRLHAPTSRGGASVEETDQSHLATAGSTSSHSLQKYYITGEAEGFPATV
Calb biofilm kill: kills Candida albicans biofilms; C. albicans biofilm + clotrimazole, Alamar Blue; inhibition, % at 6 µM; 85,000 compounds, 0.14% hits;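 active = inhibition above 20%; inactive = inhibition below 20%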;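 also: preformed 24 hr biofilms exposed to compound for 48 hr; 0% = biofilm without compound and 100% = blank killed by clotrimazole plus chlorhexidine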
MT1-MMP txn act: activates MT1-MMP transcription | HT1080 MT1-MMP promoter luciferase reporter, luminescence, overnight; active compounds read high | activation factor at 10 µM | 86,000 compounds, 0.16% hits | AID 750;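 active = activation factor of at least 2 for MT1-MMP transcription at 10 µM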
ERa SRC1 pot: enhances coactivator binding to human estrogen receptor alpha. P03372. TR-FRET ERalpha-LBD/SRC-Cy5 coactivator binding, 2 h; 100 = basal binding, no effect. coactivator binding (% of control), % at 25.6 µM. 86,000 compounds, 1.3% hits. AID 639; in the data active = activity above about 200%;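 also: binding measured in presence of low estradiol as agonist stimulus; 0% = peptide alone without receptor and 100% = receptor with peptide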
ERb coact inh: ER-beta (human) coactivator binding inhibition; TR-FRET ER-beta LBD / SRC1-Cy5 peptide binding; receptor agonist-loaded with 1 µM estradiol; inhibition, % at 25.6 µM; 86,000 compounds, 1.3% hits;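 active = compounds whose percent inhibition of the receptor-coactivator binding signal exceeds about 50% in the single-dose screen, limit read from the data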;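 also: 0% = receptor plus peptide wells without compound and 100% = peptide-only wells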
Numbers without * were called inactive; · = no result given; [ ] = another dose, or the depositor's remark.

SMILES	EphB4 antag	ERa SRC1 inh	Calb biofilm kill	MT1-MMP txn act	ERa SRC1 pot	ERb coact inh
COc1cc(NC(=O)c2cccs2)c(C(=O)OCC(=O)NC(=O)NC(C)(C)C)cc1OC	-3	16	2	1.5	101	75*
C=CCn1c(=O)/c(=C2/SC(C)=C(C)N2CC)s/c1=C1/C(=O)N(CC)C(=S)N1c1ccccc1	5	11	-1	·	61	9
COc1cc2c(cc1OC)CN(Cc1nc3ccsc3c(=O)[nH]1)CC2	9	53*[fluorescence artefact?]	1	1.2	59	49
O=C(CSc1nnc(-c2ccco2)n1Cc1ccccc1)NC(=O)NCc1ccccc1	-5	-2	8	1	109	-8
CCOC(=O)CSc1nnc(Cc2cc(=O)[nH]c(=O)[nH]2)n1-c1ccc(Cl)cc1	-3	0	-4	1.3	119	96*[fluorescence artefact?]
O=C(CSc1ncnc2c1oc1ccccc12)Nc1cccc(C(F)(F)F)c1	-4	24	10	1.1	188	19
COc1ccc2[nH]c3nc(SCc4nnc(-c5ccccc5)o4)nnc3c2c1	3	85*[fluorescence artefact?]	-3	1.3	54	52*[fluorescence artefact?]
Cc1cc2c(cc(C(=O)OCC(=O)NCc3cccs3)n2C(C)C)o1	-2	-2	9	0.6	86	-2
C/C=C/COC(=O)c1[nH]c2c(c1C)C(=O)CC(c1ccco1)C2 (stereo not drawn)	-4	59*	7	0.3	81	55*
COc1ccc(NC(=O)C(C/C=C(/C)Cl)C(C)=O)cc1 (stereo not drawn)	-4	22	21*	1.1	92	21
CCOC(=O)c1cc(NC(=O)CSc2nnc(CN3CCOCC3)n2C)ccc1Cl	4	-5	3	1.2	111	-3
O=C(COc1cccc(Cl)c1)Nc1nc(-c2ccc(S(=O)(=O)N3CCOCC3)cc2)cs1	-2	-1	3	1	202*	7
CN(C)S(=O)(=O)c1cccc(C(=O)OCC(=O)Nc2sccc2C#N)c1	-1	·	·	·	·	·
CC1=C(SCCC#N)S/C(=C2\SC(C)=C(SCCC#N)S2)S1	-3	81*	11	1	43	53*
Cc1ccnc(SCC(=O)Nc2oc(-c3ccccc3)c(-c3ccccc3)c2C#N)n1	3	-1	3	·	109	3
O=C(Cn1nc(-c2ccccc2)c2ccccc2c1=O)Nc1ccc2c(c1)nc1n2CCOC1	-3	22	-1	1	209*[fluorescence artefact?]	47
N#Cc1c(-c2ccco2)cc(-c2ccccn2)nc1N	-2	78*[fluorescence artefact?]	8	1.3	28	63*[fluorescence artefact?]
Nc1nnc(SCC(=O)NC23CC4CC(CC(C4)C2)C3)s1	-4	-2	1	1	119	-21
COc1ccc(C(=O)CSc2nnc(-c3ccc(C)cc3)o2)cc1	-4	51*[fluorescence artefact?]	6	1.1	99	24
O=C(Nc1nc2n(n1)C(c1ccc(Cl)cc1)CC(c1ccc(Cl)cc1)N2)c1ccco1 (stereo not drawn)	21*	-3	7	1.2	91	-3
O=C(CSc1nnc(Nc2ccccc2F)s1)NCc1ccco1	-6	81*[fluorescence artefact?]	4	1.1	97	69*
C/C(N)=C(/C#N)C(=O)CSc1nnc(COc2ccccc2Cl)o1	4	58*	3	1.1	77	59*
Cn1c(=O)c2c(nc(SCCN3CCOCC3)n2Cc2ccccc2Cl)n(C)c1=O	-5	3	3	1.1	104	-14
CCc1cccc(OCCCN2C(=O)NC(C)(C)C2=O)c1	2	-6	82*	1.1	108	-1
O=C(c1ccc(COc2ccccc2Cl)o1)N1CCN(Cc2ccc3c(c2)OCO3)CC1	18*	5	2	1.1	75	1
SMILES	EphB4 antag	ERa SRC1 inh	Calb biofilm kill	MT1-MMP txn act	ERa SRC1 pot	ERb coact inh
Cc1cccc(C)c1OCC(=O)Nc1cccc(-c2nnc(-c3ccccc3)o2)c1	-4	·	·	1.4	·	·
COc1ccccc1CCn1cnc2c3cc(C)ccc3n(C)c2c1=O	-2	4	7	1.1	111	2
CC(C)(C)c1nnc2sc(SC/C(O)=C(\C#N)c3nc4ccccc4[nH]3)nn2c1=O	0	69*[fluorescence artefact?]	-2	1.2	69	62*
CCOC(=O)c1nn(-c2ccc(Cl)cc2)c2nc(CC)c(C#N)c(=O)n12	-4	12	9	1.1	202*	3
CC(=O)Nc1cccc(NC(=O)CSc2nnc(Cc3cccn3C)n2-c2ccc(C)cc2)c1	16*	·	·	1.1	·	·
COC(=O)C(CCCCNC(=O)OCc1ccccc1)NC(=O)CN (stereo not drawn)	3	91*[fluorescence artefact?]	4	1.1	114	-11
COc1ccc(NC(=O)c2cnc3ccccn3c2=O)cc1OC	·	-7	-4	·	101	-5
O=C(CSc1nnc(-c2cccnc2)n1-c1ccccc1)Nc1ccccn1	-3	-5	8	1.1	103	-1
Cc1ccc(-c2n[nH]c(=S)n2/N=C/C=C/c2ccccc2[N+](=O)[O-])cc1	5	53*[fluorescence artefact?]	-1	1.2	323*	47
CC[C@H]1C2=C3C(CC[C@H]4C(OCc5ccc(F)cc5C(F)(F)F)OC[C@](C)([C@@H]34)N(C(=O)OC(C)(C)C)C2)C(COC(C)=O)C1COC(C)=O (stereo partly drawn)	·	·	·	1.2	·	·
CCc1ccccc1NS(=O)(=O)c1ccc2[nH]cc(C(=O)NCc3ccco3)c(=O)c2c1	2	38	2	1	277*[fluorescence artefact?]	39
COC(=O)c1ccc(CNC(=O)CSc2nc3sc(C)c(C)c3c(=O)n2C)o1	4	4	8	1.1	106	-1
CCCS(=O)(=O)NCCc1cc2ccc(C)cc2[nH]c1=O	-5	-1	-1	1.1	104	2
CCn1c(SCC(=O)N2CCOCC2)nc2oc3c(Cl)cc(Cl)cc3c(=O)c2c1=O	0	65*[fluorescence artefact?]	3	1.1	64	52*
Cc1cc(C)n(-c2ccc(C(=O)Nc3nc4ccccc4s3)cc2)n1	-4	9	6	1.6	208*[fluorescence artefact?]	18
CCCNc1nc(N2CCOCC2)nc(N2CCOCC2)n1	6	-2	5	1	133	55*
CC(=O)N1CCN=C1SCc1ccc(C)cc1	·	3	-15	1	119	-3
COC(=O)c1ccc(C(/C=C/[C@@H](C)C(=O)N(C)C)NC(=O)OCc2ccccc2)cc1 (stereo partly drawn)	·	·	·	1.1	·	·
CCOC(=O)Cc1cc(=O)n2[nH]c(-c3ccc(Cl)cc3)cc2n1	-2	14	6	1.1	89	7
O=C(Nc1ccc2c(c1)nc1n2CCN(C2CCCCC2)C1)c1ccco1	·	61*	10	1.3	43	53*
CC(C)(C)C1CCc2onc(C(=O)NC3CCCC3)c2C1 (stereo not drawn)	4	-13	8	1	122	-10
CCc1ccc2nc(NC(=O)c3ccc4c(=O)[nH]c(CN5CCOCC5)nc4c3)sc2c1	-2	69*	3	1.3	170	48
CCOc1ccc(N2C(=O)c3cccnc3C2Nc2ccc(Cl)cc2)cc1 (stereo not drawn)	0	6	6	1.1	107	2
